In PubChem BioAssay:
Potency and affinity values are given separately. Calls of active or inactive are those of the source. Entries that show only a call come without a potency. No rule for the calls is given here.

system: not listed separately; experiment: A549 cell cytotoxicity, dose response, cytotoxicity control, plate reader, cherry-pick, antagonist series (AID 743412); conditions: series mostly up to 26 µM

Structure (SMILES) | outcome
Cc1ccc(S(=O)(=O)N2[C@@H](CO)CO[C@H]2CC(=O)OCc2ccccc2)cc1 | inactive
Cc1ccc(S(=O)(=O)N2CCCc3nc(-c4ccc(F)cc4)ccc32)cc1 | inactive
Cc1ccc(CNS(=O)(=O)c2ccc3c(c2)CCN3C(=O)CCCC(=O)O)cc1 | inactive

system: not listed separately; experiment: HepG2 cell cytotoxicity, dose response, cytotoxicity control, plate reader, cherry-pick, antagonist series (AID 743416); conditions: series mostly up to 26 µM

Structure (SMILES) | outcome
Cc1ccccc1-c1ccc([C@H]2[C@@H](CO)N3CCCCN(S(=O)(=O)c4ccc(F)cc4)C[C@@H]23)cc1 | inactive
CC(C)CCNC(=O)C(c1ccc(O)cc1)N(Cc1cccs1)C(=O)C1COc2ccccc2O1 (stereo not drawn) | inactive
CC1CCCN(c2ncnc3c2cnn3-c2ccc(Cl)cc2)C1 (stereo not drawn) | inactive
CCOc1ccc(-n2cc(-c3ccccc3)c3c(N4CCOCC4)ncnc32)cc1 | inactive
Nc1nccc(-c2cc(-c3ccc(Cl)cc3Cl)no2)n1 | inactive
C[C@H](CO)N1C[C@H](C)[C@H](CN(C)C(=O)Nc2cccc3ccccc23)OCCCC[C@H](C)Oc2ccc(NC(=O)CCC(F)(F)F)cc2C1=O | inactive
Cc1ccc(-n2[nH]c(=O)c(-c3ccccn3)c2C)cc1 | inactive
CN(C(=O)COC(=O)c1nc(Cl)c(Cl)c(Cl)c1Cl)C1CCS(=O)(=O)C1 (stereo not drawn) | inactive
Cc1ccnc(NC(=O)CCC(=O)c2cccs2)c1 | inactive
COc1ccc(-c2cc(-c3ccccc3)no2)cc1 | inactive
CCc1cc(-c2ccc3c(c2)COc2c4ccccc4nn2-3)on1 | inactive
CCCc1nc(SCC(=O)N2CCC(Cc3ccccc3)CC2)c2c(=O)n(C)c(=O)n(C)c2n1 | inactive
COCCOc1cc(NCc2ccccc2)c2ncn(C(C)C)c2c1 | inactive
CCCCNc1c(-c2cccc(-c3cc(C(C)=O)cs3)c2)nc2ccc(C)cn12 | inactive
COc1ccc(S(=O)(=O)N(C)C[C@@H]2OCCCC[C@H](C)Oc3ccc(NS(=O)(=O)c4ccc(F)cc4)cc3C(=O)N([C@@H](C)CO)C[C@@H]2C)cc1 | inactive
COCCn1c(C)cc(C(=O)CSc2nnc3ccccn23)c1C | inactive
CCOc1ccc(C(=O)NCCc2ccccc2)cc1 | inactive
CC(C)CCn1cnc2c(oc3nc4c(cc32)CCCC4)c1=O | inactive
CSc1nnc(NC(=O)c2ccc3c(c2)OCO3)s1 | inactive

Structure (SMILES) | outcome
c1ccc(-c2cn3c4c(sc3n2)CCCC4)cc1 | inactive
CN1CCN(c2ccc(NC(=O)N3CCc4ccccc43)cc2)CC1 | inactive
Cc1ccc(S(=O)(=O)N(C)C[C@H]2Oc3c(cccc3N(C)C)C(=O)N([C@@H](C)CO)C[C@@H]2C)cc1 | inactive
O=C(c1ccccc1)N1CCSc2sccc2C1=O | inactive
COc1cc(SC)ccc1C(=O)Nc1nc(C)cs1 | inactive
CCOc1ccc(-c2cnc3ccccc3n2)cc1 | inactive
CCCCc1ccc(NC(=O)c2cnccn2)cc1 | inactive
COc1ccc(-n2cc(C(=O)c3ccccc3O)cn2)cc1 | inactive
COc1ccc(-c2cc(C(=O)Nc3cccc(O)c3)no2)cc1 | inactive
COc1ccccc1N/C=C/c1onc(C)c1[N+](=O)[O-] | inactive
O=C(COC(=O)c1ccccc1C(=O)c1ccc(Cl)c([N+](=O)[O-])c1)NC1CC1 | inactive
O=C(O)c1cccc(COc2ccc(CO)cc2Cl)c1 | inactive
Clc1ccc(-c2cc(-c3ccccn3)on2)c(Cl)c1 | inactive
COc1ccc(-n2ncc3c(N(C)C4CCCCC4)ncnc32)cc1 | inactive
COc1ccccc1N(Cc1ccccc1)S(=O)(=O)c1cccc(C(=O)Nc2cc(C)ccn2)c1 | inactive
O=C1CC(c2ccc3c(c2)OCO3)Sc2nc3ccccc3n21 (stereo not drawn) | inactive
O=C(Nc1ccc(Cl)cc1)Nc1cccc(C(=O)O)c1 | inactive
Nc1ccc(-c2nc3ccc(N)cc3s2)cc1 | inactive

target: Melanocortin receptor 4 (Homo sapiens) (UniProt P32245); experiment: MC4R antagonists, dose response, counter-screen for LGR2 antagonist project, cell-based, plate reader, cherry pick (AID 743444); conditions: MC4R-expressing cells, antagonist mode; series mostly up to 35 µM

Structure (SMILES) | outcome
Cc1ccc(S(=O)(=O)N2[C@@H](CO)CO[C@H]2CC(=O)OCc2ccccc2)cc1 | inactive
Cc1ccc(S(=O)(=O)N2CCCc3nc(-c4ccc(F)cc4)ccc32)cc1 | inactive
Cc1ccc(CNS(=O)(=O)c2ccc3c(c2)CCN3C(=O)CCCC(=O)O)cc1 | inactive
